Target: T1, USP38 (UniProt Q8NB14)
T1 sequence (whole entry): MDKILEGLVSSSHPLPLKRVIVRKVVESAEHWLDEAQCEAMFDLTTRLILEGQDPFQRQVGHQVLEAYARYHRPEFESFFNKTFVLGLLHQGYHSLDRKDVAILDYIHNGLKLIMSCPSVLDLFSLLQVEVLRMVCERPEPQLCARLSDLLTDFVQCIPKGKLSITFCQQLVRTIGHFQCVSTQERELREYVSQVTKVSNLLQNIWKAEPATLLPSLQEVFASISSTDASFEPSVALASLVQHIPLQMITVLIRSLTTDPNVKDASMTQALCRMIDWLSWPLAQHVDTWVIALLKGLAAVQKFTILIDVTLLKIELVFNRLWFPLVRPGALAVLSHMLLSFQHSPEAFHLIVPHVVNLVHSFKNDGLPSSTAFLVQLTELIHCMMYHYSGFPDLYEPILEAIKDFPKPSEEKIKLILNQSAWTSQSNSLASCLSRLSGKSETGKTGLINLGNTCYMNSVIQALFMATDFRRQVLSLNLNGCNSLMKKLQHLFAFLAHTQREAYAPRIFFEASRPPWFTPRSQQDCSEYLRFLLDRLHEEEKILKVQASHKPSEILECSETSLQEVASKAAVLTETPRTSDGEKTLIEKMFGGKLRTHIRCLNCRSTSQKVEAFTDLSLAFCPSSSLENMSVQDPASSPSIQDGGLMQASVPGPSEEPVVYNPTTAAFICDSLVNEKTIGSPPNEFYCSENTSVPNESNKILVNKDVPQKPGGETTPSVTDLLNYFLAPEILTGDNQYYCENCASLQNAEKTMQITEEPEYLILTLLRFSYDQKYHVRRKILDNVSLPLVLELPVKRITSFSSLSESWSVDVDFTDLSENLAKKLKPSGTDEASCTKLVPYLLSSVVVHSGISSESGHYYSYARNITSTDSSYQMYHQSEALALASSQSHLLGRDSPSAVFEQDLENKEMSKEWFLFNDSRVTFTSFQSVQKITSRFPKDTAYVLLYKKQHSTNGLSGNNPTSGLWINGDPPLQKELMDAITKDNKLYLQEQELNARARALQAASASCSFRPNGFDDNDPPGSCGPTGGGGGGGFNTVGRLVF
Assay: log2 ratio of Biotin-Ahx-Ub-VS probe labelling (compound/DMSO); higher = less target engagement, active = hit call of the paper (q ≤ 0.05, log2 ratio ≤ -1)
Conditions: compound concentration: 50uM; treatment time: 3 h
Method: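 Round 2 competitive ABPP in HEK293T lysate. Compounds were tested at 50 and 200 µM for 3 h, followed by Biotin-Ahx-Ub-VS enrichment and diaPASEF LC-MS/MS. Values are the average log2 ratio (compound/DMSO) from an unpaired t-test (n=3 treated, n=26 DMSO).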

log2 ratio of Biotin-Ahx-Ub-VS probe labelling, inactive:
CCC1c2ccsc2CCN1C(=O)CCl (configuration not stated) 0.124
CN1c2ccccc2C(NC(=O)CCl)CS1(=O)=O (configuration not stated) -0.19
Cl.O=C(CCl)N1CCc2ncncc2C1 -0.214
Cl.Cn1ncc2c1CCCC2NC(=O)CCl (configuration not stated) 0.328
O=C(CCl)NC1CCOc2ccccc21 (configuration not stated) 0.0839
COc1cccc(CN(C)C(=O)CCl)c1 0.0582

Same assay, conditions: compound concentration: 200uM; treatment time: 3 h

log2 ratio of Biotin-Ahx-Ub-VS probe labelling, inactive:
CCC1c2ccsc2CCN1C(=O)CCl (configuration not stated) -0.277
CN1c2ccccc2C(NC(=O)CCl)CS1(=O)=O (configuration not stated) -0.231
Cl.O=C(CCl)N1CCc2ncncc2C1 -0.296
Cl.Cn1ncc2c1CCCC2NC(=O)CCl (configuration not stated) -0.153
O=C(CCl)NC1CCOc2ccccc21 (configuration not stated) -0.0989
COc1cccc(CN(C)C(=O)CCl)c1 -0.322
